Reference: PubChem BioAssay (Tox21)
Inconclusive results are not listed. Activity calls are given as the source filed them. Unless noted, the call rests on the fitted dose curve; in most records, active means well fitted curve in the direction sought with a large enough effect in the repeat runs; inconclusive means weak or mixed curves; inactive means no such curve, though single readings can be large; an effect the other way counts as inactive or inconclusive.

Experiments:
[1] = qHTS assay for small molecule agonists of the p53 signaling pathway (AID 651631; calls by dose curve; further: nearly all actives have a fitted effect of over 15% in size)
How it was run: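 HCT-116 cells carrying a stable p53 response element–beta-lactamase reporter were plated, rested 5 h at 37 °C, then exposed to compound in DMSO for 16 h at 37 °C; reporter activity was read as FRET substrate fluorescence after 2 h at room temperature.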

[2] = qHTS assay for small molecules that induce genotoxicity in human embryonic kidney cells expressing luciferase-tagged ATAD5 (AID 651632); further: nearly all actives have a fitted effect of over 15% in size
How it was run: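 Cells were seeded at 2,000 per well, dosed with compound, and incubated 16 hr at 37C in 5% CO2. Luciferase activity was then quantified after a 30 min room-temperature incubation with Amplite.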

[3] = qHTS assay for small molecule agonists of the p53 signaling pathway - cell viability (AID 651633; calls by dose curve; further: series mostly up to about 83 µM; nearly all actives have a fitted effect of over 30% in size)
How it was run: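 p53RE-bla cells were treated with compound for 16 hours at 37 C. Cytotoxicity was then measured as CellTiter-Glo luminescence after 30 min at room temperature.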

[4] = qHTS assay for small molecules that induce genotoxicity in human embryonic kidney cells expressing luciferase-tagged ATAD5 - cell viability (AID 651634; calls by dose curve; further: nearly all actives have a fitted effect of over 25% in size)
How it was run: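 Cells (HEK293T, luciferase-tagged ATAD5) are seeded at 2,000 per well, dosed with compound or DMSO vehicle, and incubated 15.5 hr at 37C and 5% CO2. CellTiter-Fluor is added for 30 min before fluorescence is measured.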

[5] = qHTS assay for small molecule disruptors of the mitochondrial membrane potential - cell viability (AID 720634; calls by dose curve;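 further: human HepG2 liver cancer cells; series mostly up to about 83 µM; nearly all actives have a fitted effect of over 20% in size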)
How it was run: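 Cytotoxicity was measured by ATP quantitation in HepG2 wells that had first been treated with compound for 1 hr and stained with m-MPI dye; CellTiter-Glo incubation was 30 min at room temperature.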

[6] = qHTS assay for small molecule disruptors of the mitochondrial membrane potential (AID 720635)
How it was run: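 HepG2 cells exposed to compound 1 hr at 37C, then Mito-MPS dye 30 min. Ratio read of aggregate (540/590 nm) versus monomer (490/535 nm) fluorescence.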

[7] = qHTS assay to test for compound auto fluorescence at 590 nm (red) in HepG2 cells (AID 720674)
How it was run: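 Fluorescence at 590 nm emission following 540 nm excitation was recorded from HepG2 wells one hour after compound transfer, with DMSO-only wells as vehicle and Rose Bengal sodium equivalency as the scale.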

[8] = qHTS assay to test for compound auto fluorescence at 535 nm (green) in HepG2 cells (AID 720675)
[9] = qHTS assay to test for compound auto fluorescence at 460 nm (blue) in HEK293 cells (AID 720678)
How it was run: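 Measured: blue fluorescence (Ex 405/Em 460 nm) of compound-treated HEK293 cells, incubated overnight at 37C with 5% CO2 and scaled to triamterene equivalents.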

[10] = qHTS assay to test for compound auto fluorescence at 590 nm (red) in HEK293 cells (AID 720679)
How it was run: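 Using HEK293 cells at 2,000 per well, the screen added 23 nL of each compound after cell attachment and incubated overnight (37C, 5% CO2). The plate reader then captured red-label fluorescence, Ex/Em 540/590nm.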

[11] = qHTS assay to test for compound auto fluorescence at 535 nm (green) in HEK293 cells (AID 720680)
[12] = qHTS assay to test for compound auto fluorescence at 460 nm (blue) in HEK293 cell free culture (AID 720681)
How it was run: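 Compounds were added to cell-free DMEM with 10% FBS and fluorescence read directly. The blue channel used 405 nm excitation and 460 nm emission, with triamterene as the reference fluorophore.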

[13] = qHTS assay to test for compound auto fluorescence at 535 nm (green) in HEK293 cell free culture (AID 720682)
How it was run: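 Read-out: 485/535 nm fluorescence intensity, calibrated against fluorescein. Medium only (DMEM + 10% FBS, no cells); test compound or DMSO vehicle added by pintool before plate reading.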

[14] = qHTS assay to test for compound auto fluorescence at 590 nm (red) in HEK293 cell free culture (AID 720683)
How it was run: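 Cell-free wells of DMEM with 10% FBS received compound, and intrinsic fluorescence was read at excitation/emission 540/590 nm. Values expressed as equivalence to Rose Bengal sodium.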

[15] = qHTS assay to test for compound auto fluorescence at 590 nm (red) in HepG2 cell free culture (AID 720684)
How it was run: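 Auto fluorescence equivalency versus Rose Bengal sodium, red channel Ex/Em 540/590 nm; compounds in cell-free MEM/10% FBS; DMSO vehicle control.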

[16] = qHTS assay to test for compound auto fluorescence at 460 nm (blue) in HepG2 cell free culture (AID 720685)
How it was run: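 Cell-free plates of MEM plus 10% FBS received 23 nL compound or DMSO vehicle; blue-channel (405/460 nm) intensity scored against triamterene as reference fluorophore.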

[17] = qHTS assay to test for compound auto fluorescence at 535 nm (green) in HepG2 cell free culture (AID 720686)
[18] = qHTS assay to test for compound auto fluorescence at 460 nm (blue) in HepG2 cells (AID 720687)
How it was run: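 HepG2 cells in MEM with 10% FBS, attached overnight at 37 C, were exposed to compound or DMSO for 1 hr at 37 C, 5% CO2. Blue fluorescence was read at 405/460 nm, with triamterene as reference fluorophore.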

[19] = molecular target: Glucocorticoid receptor (Homo sapiens) (UniProt P04150); experiment: qHTS assay to identify small molecule agonists of the glucocorticoid receptor (GR) signaling pathway (AID 720691; active means well fitted activation curve with a large enough effect in the signal ratio in the repeat runs, not every such curve was filed as active; the % refers to the signal ratio)
Glucocorticoid receptor (Homo sapiens), sequence (P04150 whole entry, looked up): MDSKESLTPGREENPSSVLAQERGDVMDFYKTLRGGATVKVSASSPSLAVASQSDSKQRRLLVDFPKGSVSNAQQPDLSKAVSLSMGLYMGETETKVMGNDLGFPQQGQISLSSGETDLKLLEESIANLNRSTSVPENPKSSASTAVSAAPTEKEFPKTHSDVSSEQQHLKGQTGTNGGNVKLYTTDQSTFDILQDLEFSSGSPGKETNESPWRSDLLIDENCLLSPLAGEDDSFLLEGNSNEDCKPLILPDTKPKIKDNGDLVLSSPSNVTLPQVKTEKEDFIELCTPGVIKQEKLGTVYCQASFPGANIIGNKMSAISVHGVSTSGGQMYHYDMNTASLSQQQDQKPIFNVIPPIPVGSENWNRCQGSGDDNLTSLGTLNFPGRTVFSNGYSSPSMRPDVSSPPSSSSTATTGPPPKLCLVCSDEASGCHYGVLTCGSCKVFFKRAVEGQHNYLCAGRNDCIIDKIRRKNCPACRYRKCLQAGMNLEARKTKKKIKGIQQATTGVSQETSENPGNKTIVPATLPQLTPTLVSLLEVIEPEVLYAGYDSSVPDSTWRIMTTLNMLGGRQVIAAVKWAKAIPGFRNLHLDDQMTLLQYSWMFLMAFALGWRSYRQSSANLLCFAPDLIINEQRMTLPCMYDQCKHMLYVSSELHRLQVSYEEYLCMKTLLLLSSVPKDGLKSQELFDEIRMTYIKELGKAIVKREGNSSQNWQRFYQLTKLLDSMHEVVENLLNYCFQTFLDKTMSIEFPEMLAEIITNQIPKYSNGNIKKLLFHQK
How it was run: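 Steps: seed GR-bla HeLa cells, incubate 4 h at 37 C/5% CO2; pin-transfer DMSO-dissolved compounds; incubate 18 h at 37 C; add LiveBLAzer B/G FRET substrate; after 2 h at room temperature, measure fluorescence.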

[20] = molecular target: Glucocorticoid receptor (Homo sapiens) (UniProt P04150); experiment: qHTS assay to identify small molecule antagonists of the glucocorticoid receptor (GR) signaling pathway (AID 720692; active means well fitted inhibition curve with a large enough effect in the signal ratio in the repeat runs, not every such curve was filed as active; the % refers to the signal ratio)
How it was run: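 Antagonism was scored as loss of dexamethasone-driven (5 nM final) reporter signal in HeLa cells bearing a glucocorticoid response element–beta-lactamase construct, after 18 h compound exposure at 37 C and 2 h FRET substrate loading.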

Measured: Potency

O=C1CCCc2ccccc21
inactive: all assays above

CCCc1c2oc(C(=O)O)cc(=O)c2cc2c(=O)cc(C(=O)O)n(CC)c12
not listed: [7] | [14]
inactive: all other assays above

CCN(O)CC
not listed: [8] | [16] | [19] | [20]
inactive: all other assays above

CCCCCCCCCC/C=C/C#N
not listed: [12] | [16] | [18] | [19] | [20]
inactive: all other assays above

CCOC(=O)C(Br)c1ccccc1 (configuration not stated)
not listed: [14] | [18] | [19] | [20]
inactive: all other assays above

COc1cc(C)ccc1C(C)C
not listed: [10] | [14] | [17] | [19] | [20]
inactive: all other assays above

CN(C)Cc1ccccc1
not listed: [8]
inactive: all other assays above

NC(=O)Cc1cccc(C(=O)c2ccccc2)c1N
not listed: [8]
inactive: all other assays above

CCN1CC(CCN2CCOCC2)C(c2ccccc2)(c2ccccc2)C1=O (configuration not stated)
not listed: [14]
inactive: all other assays above

O=c1[nH]cnc2c1ncn2[C@@H]1O[C@H](CO)[C@@H](O)[C@H]1O
not listed: [10] | [14]
inactive: all other assays above

C=C(C)C(=O)OCCOP(=O)(O)O
inactive: all assays above

CCCOCCC
not listed: [8] | [16] | [17]
inactive: all other assays above
